Most compounds without a hit are left out; they make up all but 2.4% or so of the library.
APOBEC3A inh – inhibitors of human APOBEC3A DNA deaminase; P31941; recombinant A3A, FAM/TAMRA ssDNA deamination fluorescence; inhibition, % at 20 µM; 330,000 tested, 0.41% active; AID 493011;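 active = at least 40% inhibition at 20 µM here, with at most 30% in a related deaminase screen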
NRP1-CendR mod – alters CendR peptide binding to human NRP-1; 360,000 tested, 0.85% active; AID 602438; inhibition, % at 25 µM; FAM-RPARPAR peptide binding to NRP-1, fluorescence polarization; O14786;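 active = inhibition or corrected inhibition above about 18%, plus a signal ratio from 0.5 to 1.5, limit read from the data, passing the limit was not always enough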
ADAM10 inh – inhibitors of human ADAM10. O14672. recombinant ADAM10, EDANS/DABCYL FRET peptide cleavage, 3 h. inhibition, % at 7 µM. 370,000 tested, 0.62% active. AID 720582;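 active = inhibition above a per-campaign cutoff equal to the mean of compounds falling between control-based bounds plus 3 SD, cut at about 20% in these data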
ADAM17 inh – inhibits human ADAM17; P78536; recombinant ADAM17, EDANS/DABCYL FRET peptide cleavage; inhibition, % at 6.95 µM; 370,000 tested, 0.83% active; AID 720648;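 active = inhibition above the mean of compounds lying between control limits plus 3 SD, set per campaign, cut at about 8.5% in these data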
Target sequence (P78536 215-824 limits assumed): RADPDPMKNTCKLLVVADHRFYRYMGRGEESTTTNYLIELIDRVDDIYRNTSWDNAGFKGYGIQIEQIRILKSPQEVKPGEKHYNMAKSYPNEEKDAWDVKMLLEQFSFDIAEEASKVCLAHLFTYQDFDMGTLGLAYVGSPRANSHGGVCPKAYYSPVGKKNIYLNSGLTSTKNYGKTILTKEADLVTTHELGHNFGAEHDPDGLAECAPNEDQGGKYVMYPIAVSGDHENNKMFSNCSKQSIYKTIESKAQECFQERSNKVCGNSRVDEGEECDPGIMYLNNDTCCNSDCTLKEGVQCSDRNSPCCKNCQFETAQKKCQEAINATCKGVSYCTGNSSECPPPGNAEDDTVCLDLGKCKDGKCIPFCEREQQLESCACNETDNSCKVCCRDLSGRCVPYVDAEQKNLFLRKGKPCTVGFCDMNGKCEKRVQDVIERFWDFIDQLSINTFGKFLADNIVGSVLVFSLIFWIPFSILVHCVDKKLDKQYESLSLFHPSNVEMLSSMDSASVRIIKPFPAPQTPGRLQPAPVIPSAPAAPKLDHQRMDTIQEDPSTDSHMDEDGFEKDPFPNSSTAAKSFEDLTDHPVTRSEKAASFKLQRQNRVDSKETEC
APOBEC3G inh – inhibitors of human APOBEC3G DNA deaminase | 330,000 tested, 0.28% active | Q9HC16 | recombinant A3G, ssDNA deamination FAM/TAMRA fluorescence | inhibition, % at 20 µM;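 active = inhibition of at least 40% at 20 µM, with no more than 30% in the related APOBEC3A deaminase screen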
ADAM10 confirm – human ADAM10 inhibition, confirmation; shares compounds with ADAM10 inh; ADAM10 QFRET peptide cleavage, EDANS fluorescence; inhibition, % at 6.95 µM; 2,100 tested, 1% active; AID 743208;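 active = inhibition above about 20% chosen separately for each screening run, limit read from the data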
ADAM17 counter – inhibits human ADAM17 in ADAM10 exosite counter-screen | ADAM17 QFRET peptide cleavage, EDANS fluorescence | AID 743214 | 2,100 tested, 0.5% active | shares compounds with ADAM10 inh | inhibition, % at 6.95 µM;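 active = mean triplicate inhibition above the solvent-only control wells' mean plus 3 SD, cut at about 12% in these data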
ADAM10 ctr – ADAM10 inhibition, counter-screen for ADAM17 exosite hits; shares compounds with ADAM17 inh; recombinant ADAM10, EDANS/DABCYL FRET peptide cleavage, 3 h; inhibition, % at 6.95 µM; 2,900 tested, 47% active;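 active = mean inhibition over the triplicate runs exceeds the activity threshold set in the earlier primary screen, cut at about 20% in these data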
ADAM17 confirm – human ADAM17 inhibition, confirmation; shares compounds with ADAM17 inh; recombinant ADAM17, EDANS/DABCYL QFRET peptide cleavage; inhibition, % at 6.95 µM; 2,900 tested, 65% active;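 active = mean inhibition across replicates above the hit cutoff set in the primary screen, cut at about 8.5% in these data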
Large screens that a line does not name were inactive (follow-up assays come after a bar, where shown).

CCn1c(NCc2ccccc2NS(=O)(=O)c2ccc(C)cc2)nc2ccccc21	ADAM10 inh 27, ADAM17 inh 16 | ADAM10 confirm inactive | ADAM17 counter inactive | ADAM10 ctr 24 | ADAM17 confirm 15
N/C(=N\OC(=O)c1ccc(Cl)cc1Cl)c1ccccc1	none
CC(C)NC(=O)C1CCN(c2cncnc2)CC1	none (no result: APOBEC3A inh, NRP1-CendR mod, APOBEC3G inh)
NS(=O)(=O)c1cccc(NC(=O)CCSc2ccccc2Cl)c1	none
CCOC(=O)c1cnc2ccc(Br)cc2c1NCCO	none
C(=N\n1cnnc1)/c1ccc(OCc2cccc3ccccc23)cc1	ADAM10 inh 23, ADAM17 inh 9.7 | ADAM10 confirm inactive | ADAM17 counter inactive | ADAM10 ctr inactive | ADAM17 confirm inactive
CN1CCN(C(=O)/C=C\c2ccc(Cl)cc2)CC1	none
CN(C)S(=O)(=O)N1CCN(C(=O)N2CCCCCC2)CC1	none
CCN(c1ccccc1)S(=O)(=O)c1ccc(C(=O)Nc2cccc(NC(C)=O)c2)cc1	ADAM10 inh 22.1, ADAM17 inh 8.9 | ADAM10 confirm inactive | ADAM17 counter inactive | ADAM10 ctr inactive | ADAM17 confirm inactive
CC1CCC2(CC1)CCN(CCCOC(=O)Nc1cccc(F)c1)C2=O (centres undefined)	none (no result: APOBEC3A inh, NRP1-CendR mod, APOBEC3G inh)
O=C(OC(C(=O)Nc1cccc(C(F)(F)F)c1)c1ccccc1)C1CCCCC1 (centres undefined)	ADAM10 inh 25, ADAM17 inh 12 (no result: APOBEC3A inh, APOBEC3G inh) | ADAM10 confirm inactive | ADAM17 counter inactive | ADAM10 ctr 20 | ADAM17 confirm 13
COc1ccc(S(=O)(=O)n2nc(-c3ccc(Cl)cc3)cc2N)cc1	ADAM10 inh 20.6, ADAM17 inh 9.0 | ADAM10 confirm inactive | ADAM17 counter inactive | ADAM10 ctr inactive | ADAM17 confirm 8.9
COC(=O)C(NC(=O)c1ccccc1C)(Nc1ncc(S(=O)(=O)c2ccc([N+](=O)[O-])cc2)s1)C(F)(F)F (centres undefined)	ADAM10 inh 33, ADAM17 inh 12 | ADAM10 confirm inactive | ADAM17 counter inactive | ADAM10 ctr inactive | ADAM17 confirm inactive
CC(C)(C)NC(=O)C(c1ccc(-c2ccccc2)cc1)N(C[C@H]1CC[C@@H]([C@@H]2CC[C@H](CO)O2)O1)C(=O)c1ccc(C(C)(C)C)cc1 (some centres undefined)	ADAM10 inh 20.3, ADAM17 inh 11.6 | ADAM10 confirm inactive | ADAM17 counter inactive | ADAM10 ctr 37.1 | ADAM17 confirm 18.7
CCCCNC(=O)C[C@H]1C[C@@]2(C(=O)OC)C(=C[C@H](COCc3ccccc3)O[C@@H]2C)N(Cc2ccccc2)C1=O	none (no result: APOBEC3A inh, NRP1-CendR mod, APOBEC3G inh)
O=C(c1ccc(N2CCN(C(=O)c3cccc(F)c3)CC2)cc1)c1cccc(F)c1	none
Cc1ccc2nc(NC(=O)CN(C)S(=O)(=O)c3ccc(Br)s3)sc2c1	ADAM10 inh 24, ADAM17 inh 10 | ADAM10 confirm inactive | ADAM17 counter inactive | ADAM10 ctr 25 | ADAM17 confirm 15
Cc1cc(Nc2ccc(Cl)c(C(F)(F)F)c2)cc(=O)n1-c1ccc(Cl)c(C(F)(F)F)c1	none (no result: APOBEC3A inh, NRP1-CendR mod, APOBEC3G inh)
Cc1ccc(C(C(=O)NC2CCCCC2)N(Cc2ccccc2)C(=O)Cc2c[nH]c3ccccc23)o1 (centres undefined)	ADAM10 inh 20, ADAM17 inh 15 | ADAM10 confirm inactive | ADAM17 counter inactive | ADAM10 ctr inactive | ADAM17 confirm 12
COc1cccc(CN(Cc2ccccc2F)S(=O)(=O)c2ccc(S(=O)(=O)NCc3ccccc3)cc2)c1	none
CCc1ccc(NC(=O)Nc2c(C)n(C)n(-c3ccccc3)c2=O)cc1	none
O=C(c1ccc(Cl)cc1)N1CCC(Oc2cccnc2)CC1	none (no result: APOBEC3A inh, NRP1-CendR mod, APOBEC3G inh)
O=C(COC(=O)c1cccc(S(=O)(=O)N2CCOCC2)c1)Nc1nc(-c2ccccc2Cl)cs1	ADAM10 inh 37.1, ADAM17 inh 16.4 | ADAM10 confirm inactive | ADAM17 counter inactive | ADAM10 ctr 34.9 | ADAM17 confirm 17.5
O=C1NC(Cc2ccccc2)c2nc3ccccc3c(=O)n2-c2cc(Cl)ccc21 (centres undefined)	ADAM10 inh 25, ADAM17 inh 17 (no result: NRP1-CendR mod) | ADAM10 confirm inactive | ADAM17 counter inactive | ADAM10 ctr 23 | ADAM17 confirm 12
COc1ccc(-c2ccc3c(n2)CCCN3S(=O)(=O)c2cccs2)cc1	none (no result: APOBEC3A inh, NRP1-CendR mod, APOBEC3G inh)
O=C(COC(=O)COc1ccc(Br)cc1)NCc1ccc2c(c1)OCO2	none
O=C(NCC1CCCO1)C(c1cccs1)N(Cc1ccccc1)C(=O)c1ccc(-c2ccccc2)[nH]1 (centres undefined)	ADAM10 inh 30.4, ADAM17 inh 12.4 | ADAM10 confirm inactive | ADAM17 counter inactive | ADAM10 ctr inactive | ADAM17 confirm 13.6
CC(C)(C)C(=O)COc1ccccc1[N+](=O)[O-]	none
NNC(=O)/C(=N/Nc1ccccc1)S(=O)(=O)c1ccc(Cl)cc1	ADAM10 inh 21, ADAM17 inh 11 | ADAM10 confirm inactive | ADAM17 counter inactive | ADAM10 ctr inactive | ADAM17 confirm 9.9
CC1(Cc2ccccc2OC(F)(F)F)C(=O)Nc2ccc(-c3ccsc3)cc21 (centres undefined)	ADAM10 inh 29.8, ADAM17 inh 10.0 (no result: APOBEC3A inh, APOBEC3G inh) | ADAM10 confirm inactive | ADAM17 counter inactive | ADAM10 ctr 23.9 | ADAM17 confirm 13.8
CCOC(=O)c1ccc(N/C(=N\S(=O)(=O)c2ccc(F)cc2F)c2ccccc2)cc1	ADAM10 inh 30, ADAM17 inh 12 | ADAM10 confirm inactive | ADAM17 counter inactive | ADAM10 ctr 27 | ADAM17 confirm 18
CC(C)(C)N(NC(=O)Nc1cccc(F)c1)C(=O)c1ccccc1Cl	none (no result: APOBEC3A inh, NRP1-CendR mod, APOBEC3G inh)
COc1ccc(N=Nc2nc(-c3ccccc3)c(-c3ccccc3)[nH]2)cc1	ADAM10 inh 23.7, ADAM17 inh 9.2 | ADAM10 confirm inactive | ADAM17 counter inactive | ADAM10 ctr 32.3 | ADAM17 confirm 15.4
C[C@H](NC(=O)c1nc[nH]c1C(=O)NCc1ccc(CNC(=O)OC(C)(C)C)cc1)c1ccccc1	NRP1-CendR mod 28, ADAM10 inh 54, ADAM17 inh 25 | ADAM10 confirm inactive | ADAM17 counter inactive | ADAM10 ctr 29 | ADAM17 confirm 16
Cc1ccc(NC(=O)NNC(=O)Cn2nc(-c3ccccc3)c(-c3ccccc3)c(C#N)c2=O)cc1	ADAM10 inh 20, ADAM17 inh 20 | ADAM10 confirm inactive | ADAM17 counter inactive | ADAM10 ctr inactive | ADAM17 confirm 15
NC(=O)NC(Cc1ccccc1)C(=O)Nc1ccc(S(N)(=O)=O)cc1 (centres undefined)	none
